Source: PubChem BioAssay (Tox21)
Where “and” joins values, the source holds several entries; their conditions need not be identical. Equal values may be shown once. Results filed as inconclusive are left out. Calls of active or inactive are those of the source. Calls come from the whole dose curve; as a rule, active = well fitted curve in the direction sought with a large enough effect in the repeat runs; inconclusive = weak or mixed curves; inactive = no such curve, though single readings can be large; an effect the other way counts as inactive or inconclusive.

Legend:
[1] = A CellTox Green Cytotoxicity Assay to monitor cytotoxicity in HepG2 cells - 16 hour (AID 1224876); details: CellTox Green fluorescence; series mostly up to 76.8 µM; note: nearly all actives have a fitted effect of over 45% in size; note: potency is the fitted concentration of half-maximal effect
In short: (§1)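 Using 1536-well format, dye-containing HepG2 suspension was seeded, allowed 5 h at 37 C/5% CO2, dosed by pintool with compounds, positive and negative controls, and imaged for fluorescence across 40 h.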

[2] = A CellTox Green Cytotoxicity Assay to monitor cytotoxicity in HepG2 cells - 24 hour (AID 1224878); details: CellTox Green fluorescence; series mostly up to 76.8 µM; note: nearly all actives have a fitted effect of over 45% in size; note: potency is the fitted concentration of half-maximal effect
In short: as §1

[3] = A CellTox Green Cytotoxicity Assay to monitor cytotoxicity in HepG2 cells - 40 hour (AID 1224879); details: CellTox Green fluorescence; series mostly up to 76.8 µM; note: nearly all actives have a fitted effect of over 40% in size; note: potency is the fitted concentration of half-maximal effect
In short: as §1

[4] = qHTS RealTime-Glo MT Cell Viability Assay in HEK293 cells - 0 hour (AID 1224880); details: RealTime-Glo luminescence; series mostly up to 76.8 µM; note: nearly all actives have a fitted effect of over 45% in size; note: potency is the fitted concentration of half-maximal effect
In short: (§2)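 Viable HEK293 cells reduce a cell-permeant prosubstrate; the product diffuses out and is consumed by NanoLuc in the medium to give light. Compounds went in after a 5 h incubation and plates were read over the treatment course.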

[5] = A CellTox Green Cytotoxicity Assay to monitor cytotoxicity in HepG2 cells - 0 hour (AID 1224882); details: CellTox Green fluorescence; series mostly up to 76.8 µM; note: nearly all actives have a fitted effect of over 35% in size
In short: as §1

[6] = A CellTox Green Cytotoxicity Assay to monitor cytotoxicity in HepG2 cells - 32 hour (AID 1224883); details: CellTox Green fluorescence; series mostly up to 76.8 µM; note: nearly all actives have a fitted effect of over 50% in size; note: potency is the fitted concentration of half-maximal effect
In short: as §1

[7] = A CellTox Green Cytotoxicity Assay to monitor cytotoxicity in HEK293 cells - 8 hour (AID 1224884); details: CellTox Green fluorescence; series mostly up to 76.8 µM; note: nearly all actives have a fitted effect of over 35% in size
In short: (§3)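 Fluorescence intensity, read at 0, 8, 16, 24, 32 and 40 h of compound treatment, reflected dye binding to DNA of dead HEK293 cells; compounds (23 nL, DMSO) were added 5 h after plating cells with reagent.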

[8] = qHTS RealTime-Glo MT Cell Viability Assay in HepG2 cells - 0 hour (AID 1224889); details: RealTime-Glo luminescence; series mostly up to 76.8 µM; note: nearly all actives have a fitted effect of over 50% in size; note: potency is the fitted concentration of half-maximal effect
In short: (§4)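 Cells + NanoLuc/prosubstrate dispensed (600 cells/well) → 5 h at 37 C/5% CO2 → compounds in DMSO transferred → 40 h incubation at 37 C, luminescence read at 0, 8, 16, 24, 32, 40 h.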

[9] = A CellTox Green Cytotoxicity Assay to monitor cytotoxicity in HepG2 cells - 8 hour (AID 1224890); details: CellTox Green fluorescence; series mostly up to 76.8 µM; note: nearly all actives have a fitted effect of over 45% in size
In short: as §1

[10] = qHTS assay to identify small molecule antagonists of the androgen receptor (AR) signaling pathway using the MDA cell line in the presence of 0.5 nM R1881 - cell viability counter screen (AID 1259242); details: MDA-kb2 viability, CellTiter-Fluor protease fluorescence, 16 h; series mostly up to 92.4 µM; note: nearly all actives have a fitted effect of over 45% in size; note: potency is the fitted concentration of half-maximal effect
In short: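 Viability of MDA-kb2 cells was multiplexed with the luciferase AR readout; after 16 hr with compounds and R1881 at 0.5 nM final, CellTiter-Fluor fluorescence was recorded.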

[11] = A CellTox Green Cytotoxicity Assay to monitor cytotoxicity in HEK293 cells - 24 hour (AID 1224875); details: CellTox Green fluorescence; series mostly up to 76.8 µM; note: nearly all actives have a fitted effect of over 45% in size
In short: as §3

[12] = qHTS RealTime-Glo MT Cell Viability Assay in HepG2 cells - 32 hour (AID 1224877); details: RealTime-Glo luminescence; series mostly up to 76.8 µM; note: nearly all actives have a fitted effect of over 55% in size; note: potency is the fitted concentration of half-maximal effect
In short: as §4

[13] = A CellTox Green Cytotoxicity Assay to monitor cytotoxicity in HEK293 cells - 32 hour (AID 1224881); details: CellTox Green fluorescence; series mostly up to 76.8 µM; note: nearly all actives have a fitted effect of over 40% in size; note: potency is the fitted concentration of half-maximal effect
In short: as §3

[14] = A CellTox Green Cytotoxicity Assay to monitor cytotoxicity in HEK293 cells - 16 hour (AID 1224888); details: CellTox Green fluorescence; series mostly up to 76.8 µM; note: nearly all actives have a fitted effect of over 35% in size; note: potency is the fitted concentration of half-maximal effect
In short: as §3

[15] = qHTS assay to identify small molecule antagonists of the estrogen receptor alpha (ER-alpha) signaling pathway using the BG1 cell line in the presence of 0.1 nM 17-beta-estradiol - cell viability counter screen (AID 1259241); details: VM7Luc4E2 (BG1) viability, CellTiter-Fluor protease, 22 h, 0.1 nM estradiol agonist added; series mostly up to 92.4 µM; note: nearly all actives have a fitted effect of over 40% in size; note: potency is the fitted concentration of half-maximal effect
In short: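 Following 5 days in phenol red-free medium with charcoal-stripped serum, VM7Luc4E2 cells received test compounds alongside 0.1 nM 17beta-estradiol (final) at 37C for 22 hr. Live cells were then quantified via protease-substrate fluorescence.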

[16] = qHTS RealTime-Glo MT Cell Viability Assay in HEK293 cells - 40 hour (AID 1224874); details: RealTime-Glo luminescence; max response: active compounds read low; note: nearly all actives have a fitted effect of over 50% in size; note: potency is the fitted concentration of half-maximal effect
In short: as §2

[17] = qHTS RealTime-Glo MT Cell Viability Assay in HEK293 cells - 24 hour (AID 1224886); details: RealTime-Glo luminescence; series mostly up to 76.8 µM; note: nearly all actives have a fitted effect of over 50% in size; note: potency is the fitted concentration of half-maximal effect
In short: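 Tox21 10K qHTS, HEK293, 600 cells/well, RealTime-Glo reagent co-dispensed with cells; 5 h preincubation, compound by pintool, 37 C, luminescence at 0–40 h.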

[18] = qHTS RealTime-Glo MT Cell Viability Assay in HEK293 cells - 8 hour (AID 1224887); details: RealTime-Glo luminescence; series mostly up to 76.8 µM; note: nearly all actives have a fitted effect of over 50% in size; note: potency is the fitted concentration of half-maximal effect
In short: as §2

[19] = qHTS RealTime-Glo MT Cell Viability Assay in HepG2 cells - 16 hour (AID 1224885); details: RealTime-Glo luminescence; series mostly up to 76.8 µM; note: nearly all actives have a fitted effect of over 50% in size
In short: as §4
% is set by controls: 0 for no effect and ±100 for the full control effect.

COc1ccc2cc1Oc1ccc(cc1)C[C@H]1c3c(cc4c(c3Oc3cc5c(cc3OC)CCN(C)[C@@H]5C2)OCO4)CCN1C
inactive: Potency [4] | Potency [5] | Potency [7] | Potency [8] | Potency [9]
active: Potency [1] 19 µM | Potency [2] 23.9 µM | Potency [3] 21.3 µM | Potency [6] 23.9 µM | Potency [10] 21.1 µM

CCO[C@@H]1O[C@H](C(COCc2ccccc2)OCc2ccccc2)[C@H](OCc2ccccc2)[C@H]1O (some centres not stated)
inactive: Potency [11] | Potency [1] | Potency [12] | Potency [2] | Potency [4] | Potency [13] | Potency [5] | Potency [6] | Potency [7] | Potency [14] | Potency [9] | Potency [15] | Potency [10]

CCOC(=O)c1ccc(C2CCC(NC[C@H](O)COc3ccc(O)c(NS(C)(=O)=O)c3)CC2)cc1 (some centres not stated)
active: Potency [16] 20.2 µM | Potency [12] 45.2 µM | Potency [2] 50.7 µM | Potency [3] 45.2 µM | Potency [6] 45.2 µM | Potency [17] 20.2 µM | Potency [18] 20.2 µM
inactive: Potency [4] | Potency [5] | Potency [7] | Potency [14] | Potency [9] | Potency [15] | Potency [10]

O=C(Nc1ccc2c(O)c(N=Nc3ccc(N=Nc4ccc(S(=O)(=O)O)cc4)cc3)c(S(=O)(=O)O)cc2c1)c1ccccc1
active: Potency [15] 12.2 µM | Potency [10] 27.3 µM
inactive: Potency [11] | Potency [1] | Potency [2] | Potency [3] | Potency [13] | Potency [5] | Potency [6] | Potency [7] | Potency [18] | Potency [14] | Potency [9]

OC[C@@H](O)[C@@H](O)CO
inactive: max response [16] 7.59% | Potency [11] | Potency [1] | Potency [2] | Potency [3] | Potency [4] | Potency [13] | Potency [5] | Potency [6] | Potency [19] | Potency [18] | Potency [14] | Potency [8] | Potency [15] | Potency [10]

CCCNCCC
inactive: Potency [11] | Potency [1] | Potency [12] | Potency [3] | Potency [4] | Potency [13] | Potency [5] | Potency [6] | Potency [7] | Potency [19] | Potency [17] | Potency [18] | Potency [14] | Potency [8] | Potency [15] | Potency [10]

CN1CCCCC1CCN1c2ccccc2Sc2ccc(S(C)=O)cc21 (configuration not stated)
inactive: Potency [11] | Potency [1] | Potency [12] | Potency [4] | Potency [13] | Potency [5] | Potency [7] | Potency [18] | Potency [14] | Potency [8] | Potency [15] | Potency [10]

O=C1CCc2ccc(OCCCCN3CCN(c4cccc(Cl)c4Cl)CC3)cc2N1
inactive: Potency [11] | Potency [1] | Potency [4] | Potency [13] | Potency [5] | Potency [7] | Potency [14] | Potency [8] | Potency [9]
active: Potency [16] 9.52 µM | Potency [6] 26.8 µM | Potency [17] 9.52 µM | Potency [18] 21.3 µM | Potency [10] 29.8 µM

CC1=Nc2ccccc2C1(C)C
inactive: Potency [11] | Potency [12] | Potency [4] | Potency [13] | Potency [7] | Potency [19] | Potency [17] | Potency [18] | Potency [14] | Potency [8] | Potency [15] | Potency [10]
active: Potency [2] 49 µM | Potency [6] 43.7 µM

OCCN1CCN(CCCN2c3ccccc3Sc3ccc(C(F)(F)F)cc32)CC1
inactive: Potency [5] | Potency [7] | Potency [8] | Potency [15]
active: Potency [3] 26.8 µM | Potency [6] 26.8 µM | Potency [17] 23.9 µM | Potency [14] 26.8 µM

CC(=O)[C@H]1CC[C@H]2[C@@H]3CCC4=CC(=O)CC[C@]4(C)[C@H]3CC[C@]12C
inactive: Potency [1] | Potency [5] | Potency [7] | Potency [14] | Potency [9] | Potency [15] | Potency [10]
active: Potency [16] 13.7 µM and 17.4 µM | Potency [3] 54.6 µM and 43.6 µM | Potency [4] 15.4 µM and 19.5 µM | Potency [13] 24.4 µM and 34.7 µM | Potency [6] 49 µM | Potency [17] 15.4 µM and 17.4 µM | Potency [18] 13.7 µM | Potency [8] 6.88 µM and 5.49 µM

CCCc1ccc(OCC(=O)N2CCN(C(=O)COc3ccc(CCC)cc3OC)CC2)c(OC)c1
inactive: Potency [11] | Potency [4] | Potency [5] | Potency [14] | Potency [8] | Potency [9] | Potency [15] | Potency [10]
active: Potency [16] 8.49 µM | Potency [2] 26.8 µM | Potency [3] 21.3 µM | Potency [6] 23.9 µM | Potency [18] 9.52 µM

CCOC(=O)Cn1cccc1-c1nc(-c2ccc(OC)cc2)c(-c2ccc(OC)cc2)s1
inactive: max response [16] -5.42% | Potency [11] | Potency [1] | Potency [2] | Potency [3] | Potency [4] | Potency [13] | Potency [5] | Potency [6] | Potency [7] | Potency [17] | Potency [18] | Potency [14] | Potency [8] | Potency [9] | Potency [15] | Potency [10]

COC1=C(OC)C(=O)C(CCCCCCCCCCO)=C(C)C1=O
active: Potency [16] 5.35 µM | Potency [17] 4.25 µM | Potency [18] 1.69 µM
inactive: Potency [11] | Potency [1] | Potency [2] | Potency [3] | Potency [4] | Potency [13] | Potency [5] | Potency [6] | Potency [14] | Potency [8] | Potency [9]

C#Cc1ccc(-c2ccccc2F)cc1
inactive: Potency [11] | Potency [1] | Potency [12] | Potency [4] | Potency [13] | Potency [5] | Potency [6] | Potency [7] | Potency [19] | Potency [18] | Potency [14] | Potency [8] | Potency [9] | Potency [15] | Potency [10]

C=C(C)C(=O)OCCCCCCCCCC
inactive: max response [16] 14.3% | Potency [1] | Potency [12] | Potency [2] | Potency [4] | Potency [5] | Potency [6] | Potency [7] | Potency [19] | Potency [17] | Potency [18] | Potency [8] | Potency [10]

O=S(=O)(O)c1ccc(N=Nc2c(O)ccc3ccccc23)cc1
inactive: Potency [11] | Potency [1] | Potency [2] | Potency [3] | Potency [4] | Potency [13] | Potency [5] | Potency [6] | Potency [7] | Potency [14]
active: Potency [15] 54.5 µM
